G9a block: G9a (human) methyltransferase inhibition. Q96KQ7. G9a H3K9 monomethylation, AlphaScreen, 2 h. Potency, µM (titrated, usually from 102 µM), for the others: at the highest dose activity, negative = inhibition, hits mostly inhibitors. 8.8% of 350,000 active; further: on the % scale 0 is the no-effect control and ±100 the full control effect; nearly all actives have a fitted effect of over 75% in size
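Chemiluminescent proximity detection of H3K9 monomethylation, read after 10 min bead incubation in the dark. Reaction: 20 nM G9a, 500 nM biotin-H3K9 peptide, 20 uM SAM cofactor, 2 h, room temperature, following 15 min enzyme-compound preincubation.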
BAZ2B block: blocks human BAZ2B; 4.4% of 360,000 active; Q9UIF8; Potency, µM (titrated, usually from 114 µM), for inactives: at the highest dose activity change, negative = inhibition, actives largely listed as inhibitors; AlphaScreen BAZ2B-H3K14Ac peptide displacement; further: on the % scale 0 is the no-effect control and ±100 the full control effect; nearly all actives have a fitted effect of over 60% in size
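AlphaScreen luminescence quantifies BAZ2B engagement of H3K14Ac peptide; the protein and biotinylated peptide are both at 50 nM final, buffer PBS pH 7.4 with 0.01% Tween-20, all steps at room temperature.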
Sfp inh: inhibitors of Bacillus subtilis Sfp phosphopantetheinyl transferase; Q9F4F7; Biochemical Sfp PPTase activity, qHTS; Potency, µM, inactives show largest response in the series, negative = inhibition, most hits filed as inhibitors; 3.5% of 310,000 active;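 further: the enzyme is Sfp with the accession as filed and its product quenches rhodamine fluorescence; 0% = enzyme reaction without inhibitor and -100% = no enzyme wells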
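Sfp 15 nM + cpd, 15 min RT; start w/ rhodamine-CoA 5 uM, BHQ-2-YbbR 12.5 uM (final); 50 mM Hepes pH 7.6, 10 mM MgCl2, 0.01% NP-40, 0.01% BSA; read 525/598 nm at 0 and 30 min.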
PLK1 PBD inh: blocks phosphopeptide binding to human PLK1 polo-box domain. P53350. Plk1 PBD binding of FITC phosphopeptide, fluorescence polarization. Potency, µM, inactives show max response, negative = inhibition, usual class: inhibitors. 2.8% of 360,000 active. AID 720504; further: series mostly up to about 57 µM; on the % scale 0 is the no-effect control and ±100 the full control effect; nearly all actives have a fitted effect of over 65% in size
Target sequence (P53350 whole entry, looked up, the tested form may be a part): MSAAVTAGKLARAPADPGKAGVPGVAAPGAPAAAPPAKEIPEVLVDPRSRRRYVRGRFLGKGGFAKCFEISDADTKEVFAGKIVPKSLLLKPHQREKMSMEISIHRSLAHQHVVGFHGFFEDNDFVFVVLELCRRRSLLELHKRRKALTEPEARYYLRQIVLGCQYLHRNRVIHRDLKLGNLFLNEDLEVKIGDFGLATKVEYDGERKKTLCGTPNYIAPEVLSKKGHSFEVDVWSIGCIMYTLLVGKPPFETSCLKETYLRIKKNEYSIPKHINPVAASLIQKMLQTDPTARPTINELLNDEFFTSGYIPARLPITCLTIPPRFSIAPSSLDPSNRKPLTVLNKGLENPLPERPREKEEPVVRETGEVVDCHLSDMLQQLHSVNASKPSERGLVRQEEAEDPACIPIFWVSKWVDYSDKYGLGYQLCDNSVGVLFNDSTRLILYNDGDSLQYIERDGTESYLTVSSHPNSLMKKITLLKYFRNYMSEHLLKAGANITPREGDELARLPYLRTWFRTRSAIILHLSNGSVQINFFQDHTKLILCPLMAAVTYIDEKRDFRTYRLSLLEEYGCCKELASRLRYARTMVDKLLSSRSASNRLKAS
JMJD2A Tudor: JMJD2A Tudor domain (human) inhibition; AID 504339; Potency, µM (top dose mostly 114 µM), for inactives: top-dose activity change, negative = inhibition, most hits filed as inhibitors; AlphaScreen JMJD2A-Tudor / H3K4me3 peptide binding; 4.4% of 390,000 active; O75164; further: on the % scale 0 is the no-effect control and ±100 the full control effect; nearly all actives have a fitted effect of over 50% in size
HP1b binding inh: blocks HP1-beta chromodomain binding to methylated histone tails. 0.56% of 390,000 active. AID 540317. P83916. Potency, µM (titrated, usually from 114 µM), without a hit: at the highest dose activity change, negative = inhibition, hits mostly inhibitors. AlphaScreen HP1-beta / biotin-H3K9me3 peptide binding; further: nearly all actives have a fitted effect of over 70% in size
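HP1-beta protein (50 nM final) preincubated 30 min at room temperature with biotinylated H3(1-18)K9me3 peptide (50 nM) in PBS pH 7.4, 0.01% Tween-20, then compound added for 30 min. AlphaScreen streptavidin donor/nickel chelate acceptor beads (10 ug/mL final), 30 min dark, luminescence read.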
* = called active by the depositor; ? = inconclusive; · = no result shown; ! = not confirmed by another sample; [ ] = remark or other dose. The list is not random: actives were taken first. Their share in the collection is about 12%. The call rests on the fitted dose curve; in most records, active means well fitted curve in the direction sought with a large enough effect; inconclusive means small, poorly fitted or top-dose-only effect, or another doubt; inactive means no such curve, though single readings can be large; an effect the other way counts as inactive or inconclusive. Potency means the concentration at half of the fitted maximal effect.

SMILES	G9a block	BAZ2B block	Sfp inh	PLK1 PBD inh	JMJD2A Tudor	HP1b binding inh
CCN(CC)C(=O)c1ccc(NC(=O)c2ccc(-c3nn(C)c(=O)c4ccccc34)cc2)cc1	3%[59 µM]	?	7%	30µM*	?	-1%
CCOC(=O)C1(CCc2ccccc2)CCN(Cc2ccc3c(c2)OCCO3)CC1	4%	-17%	10%	-11%	-30%	8%
CCN1C[C@]2(COC(=O)c3ccccc3N3C(=O)C[C@H](C)C3=O)CC[C@H](OC)[C@@]34[C@@H]5C[C@H]6[C@H](OC)[C@H]5[C@](O)(C[C@@H]6OC)[C@@](O)([C@@H](OC)[C@@H]23)[C@@H]14	·	·	-6%	·	·	·
CCCCC/C=C\C/C=C\C/C=C\C/C=C\CCCC(=O)N[C@H](C)CO	1%[59 µM]	·	22µM*!	·	·	·
c1ccc(N2CC3(CCNCC3)C2)cc1	-3%[12.7 µM]	·	-25%	·	·	·
O=C(O)/C=C\C(=O)Nc1ccc(Oc2ccc(Br)cc2)cc1	?	50µM*	9%	-3%	-14%	35%
CCOC(=O)N(c1ccccc1)P1(=S)OCCO1	?	7%	40µM*	12µM*	-23%	-21%
CCCCCn1c(=O)c(C(=O)Nc2ccccc2N)c(O)c2ccccc21	30%	2%	-4%	-13%	1%	47%
O=c1c2ccccc2nc(/C=C/c2cccnc2)n1Cc1ccccc1	·	10µM*	32µM*	-11%	22µM*	?
COc1cc2c3cc1Oc1cc(ccc1O)C[C@@H]1c4c(cc(OC)c(O)c4Oc4ccc(cc4)C[C@H]3N(C)CC2)CCN1C	?	45µM*	-5%	-8%	?	-6%
CCOC(=O)N(c1ccccc1)P1(=S)OCC(C)O1 (configuration not stated)	17%[59 µM]	8%	8%	-7%	-11%	28%
CCCOc1ccc(C(C)=O)cc1Cc1c(O)[nH]c(=S)[nH]c1=O	·	13%	?	30µM*	-22%	1%
CN1c2ccc([N+](=O)[O-])cc2CC2(C(=O)NC(=O)N(c3ccccc3)C2=O)C1c1ccccc1 (configuration not stated)	-10%[59 µM]	-36%	30%	-4%	-35%	-8%
Cc1ccc(N2C(=O)CC(=O)NC2=O)cc1Cl	·	-14%	-7%	-10%	-7%	38%
O=C(OC1Cc2c(O)cc(O)cc2OC1c1cc(O)c(O)c(O)c1)c1cc(O)c(O)c(O)c1 (configuration not stated)	·	·	18µM*	·	·	·
CCCN(CC#CCOc1ccc(OC)cc1)CCC	8.9µM*	56µM*	-25%	-8%	6.3µM*	-47%
O=c1[nH]c(=O)n(CCC2=CCCCC2)c(O)c1/C=N/Nc1cccc2ccccc12	1.8µM*	?	-26%	34µM*	-10%[11.4 µM]	32µM*
O=C(CN1CCCCC1)c1cccc(Br)c1	8.9µM*	-4%	-2%	-4%	-5%	45%
O=C1c2ccccc2C(=O)c2c1ccc1c(=O)n(-c3ccccc3)[nH]c21	3.2µM*	-26%	2%	8%	-21%	-6%
CC(CN)CC(=O)O (configuration not stated)	2%[59 µM]	·	12%	·	·	·
O=C1c2ccccc2-c2cccc3cccc1c23	-35%[2.33 µM]	·	-12%	-30%	56µM*	2%
O=[N+]([O-])/C=C1\NCCN1Cc1ccc(Cl)nc1	50µM*!	5%	-10%	?	-12%	-25%
CC(C)(C)OC(=O)C(Br)CCBr (configuration not stated)	·	·	-10%	·	·	·
CCC1CN2CCC1CC2C(O)c1ccnc2ccc(OC)cc12 (configuration not stated)	6%[2.33 µM]	·	14%	·	·	·
CC(C)c1ccc(-n2c(O)c(/C=N/NC(=O)c3ccccc3O)c(=O)[nH]c2=S)cc1	·	50µM*	-30%	?	79µM*	20%
SMILES	G9a block	BAZ2B block	Sfp inh	PLK1 PBD inh	JMJD2A Tudor	HP1b binding inh
CCOc1ccc(CN(CCc2ccc3c(c2)OCO3)Cc2ccc(OC)c(Br)c2)cc1	?	?	·	·	7.1µM*	?
CCOc1ccc(N2C(=O)/C(=C\c3cccs3)C(=O)NC2=S)cc1	7.1µM*	-33%	13µM*	2.7µM*	35µM*	23%
O=C(CN1CCCCC1)c1ccccc1Cl	1.6µM*	-1%	-18%	-16%	-23%	38%
CSc1nc(N)c(N=Nc2ccc([As](=O)(O)O)cc2)c(=O)[nH]1	8.9µM*	-18%	2.8µM*	11µM*	?	41%
C=C1C([C@@H](O)C[C@H](C)C2O[C@@]3(CCCCO3)CC[C@H]2C)OC2CC[C@@]3(CC[C@@H](/C=C/[C@@H](C)C4CC(C)=C[C@]5(O4)O[C@H](C[C@@](C)(O)C(=O)O)CCC5O)O3)OC2[C@@H]1O (some centres not stated)	12%[59 µM]	·	-2%	·	·	·
Cc1ccc(-n2nc3c(=O)n(CC(=O)Nc4ccccc4F)nc(C)c3c2C)c(C)c1	-5%[59 µM]	-2%	·	·	-15%	40%
CCCn1c(C)c(C(=O)c2ccc3ccccc3c2)c2ccccc21	-4%[59 µM]	·	·	·	·	·
C=CCc1cc(C)ccc1OCCCC(C(=O)OCC)C(=O)OCC	112%[59 µM]	169%	4%	-28%	3%	167%
Oc1cn2c(n1)Nc1ccc(Cl)c(Cl)c1C2	?	·	6%	·	·	·
COc1cccc(-n2c(=S)[nH]c3ccccc3c2=O)c1	5%	-8%	17%	-5%	-1%	36%
O=P(Oc1ccccc1)(Oc1ccccc1)c1ccccc1	·	0.89µM*	-17%	-5%	34%	80%
CC[C@@]1(O)C(=O)OCc2c1cc1n(c2=O)-c2cc3ccccc3nc2C1	23%[59 µM]	·	1%	·	·	·
Oc1cccc2nc3ccccc3nc12	28µM*	?	-15%	-4%	?	-29%
CCN(CC)CCCCN1c2ccccc2Oc2ccc(Cl)cc21	·	·	-20%	·	·	·
CC1CC2CCC(O2)C(C)C(=O)OC(C)CC2CCC(O2)C(C)C(=O)OC(C)CC2CCC(O2)C(C)C(=O)OC(C)CC2CCC(O2)C(C)C(=O)O1 (configuration not stated)	·	·	8%	·	·	·
CN1CC[C@@]23CCCCC2C1Cc1ccc(O)cc13 (some centres not stated)	·	·	11%	·	·	·
Cc1ccc(CN2CCN(CC(=O)N3CCC4(CC3)OCCO4)C2=O)cc1	?	7%	2%	30µM*	-25%[11.4 µM]	-12%
NC(=O)O	·	·	12%	·	·	·
NP(=O)(Nc1ccccc1)Nc1ccccc1	·	·	·	-2%	-17%	6%[57 µM]

Screening data from PubChem BioAssay.
